Screens (PubChem BioAssay)
Sampled rows, rich in hits. Any-hit rate of the full collection: about 4.7%.
TGFb inhibitor: inhibitors of TGF-b signaling. HepG2 CAGA-GFP TGF-b/SMAD3 reporter, GFP fluorescence, 18 h; TGF-beta stimulated, 500 pg/mL final. Potency, µM (doses to about 46.1 µM), for inactives: at the highest dose activity, negative = inhibition, actives largely listed as inhibitors. 410,000 compounds, 1.2% hits. AID 588855; note: potency is the fitted concentration of half-maximal effect; % is set by controls: 0 for no effect and ±100 for the full control effect; nearly all actives have a fitted effect of over 65% in size
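Inhibition of TGF-beta-driven CAGA-GFP reporter expression in HEPG2 cells is measured by cellular GFP fluorescence after 18 h stimulation with 500 pg/mL recombinant TGF-beta in 1% FBS medium at 37 degrees C.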
DRD3 antagonist: D3 dopamine receptor (human) antagonism; P35462; 360,000 compounds, 2.5% hits; D3R cells, DiscoveRx beta-arrestin luminescence, antagonist mode; active compounds read low; max response, negative = inhibition, %; AID 652054; in the data active = max response below about -50%; inconclusive = no clear call, values can overlap the other calls; note: % is set by controls: 0 for no effect and ±100 for the full control effect
Target sequence (P35462 whole entry, looked up): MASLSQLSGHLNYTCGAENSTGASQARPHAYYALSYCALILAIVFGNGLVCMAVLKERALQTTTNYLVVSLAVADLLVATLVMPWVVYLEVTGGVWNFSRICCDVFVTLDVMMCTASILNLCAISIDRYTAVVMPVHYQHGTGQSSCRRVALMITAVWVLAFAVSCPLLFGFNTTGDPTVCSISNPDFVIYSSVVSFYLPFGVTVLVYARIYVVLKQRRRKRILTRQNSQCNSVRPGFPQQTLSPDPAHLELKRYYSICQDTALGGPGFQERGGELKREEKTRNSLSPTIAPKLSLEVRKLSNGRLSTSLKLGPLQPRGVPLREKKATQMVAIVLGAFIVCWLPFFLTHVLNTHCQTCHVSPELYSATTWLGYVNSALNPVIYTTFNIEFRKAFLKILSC
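Cells plated overnight at 1500 cells/well, then exposed to library compounds with dopamine controls for 90 minutes at 37 degrees C. DiscoveRx reagent added for 30–60 minutes at room temperature; luminescence read, quantitative HTS format.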
HepG2 viability: kills HepG2 cells in TGF-b inhibitor counter-screen; HepG2 CAGA-GFP viability, ATP luminescence, 18 h; Potency, µM (doses to about 46.1 µM), without a hit: at the top dose activity change, negative = cytotoxicity, hits mostly cytotoxic; 410,000 compounds, 0.76% hits; note: potency is the fitted concentration of half-maximal effect
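CellTiter-Glo luminescence gave cytotoxicity after 18 hours at 37 degrees C. The cells were HepG2 CAGA-GFP in 1% FBS DMEM, stimulated with 500 pg/mL TGF-beta after compound addition. %Activity was normalised to no-cell wells (complete cell-killing) and DMSO (no toxicity), and curves were fitted and classified.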
DRD3 agonist: D3 dopamine receptor (human) agonism | P35462 | D3R DiscoveRx beta-arrestin cells, luminescence, 90 min | max activation, % | 410,000 compounds, 0.58% hits | AID 652048; in the data active = max activation above about 30%; note: 0% is about no effect
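Cells at 1500/well, incubated overnight, then treated with pinned compounds (dopamine as control) for 90 min at 37 degrees C. DiscoveRx reagent added for 30 - 60 minutes at room temperature; luminescence read.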
ATXN2 expr inh: ATXN2 expression inhibition; HEK-293 ATXN2-luciferase reporter, luminescence, 24 h; Potency, µM (top dose mostly 57 µM), for inactives: top-dose activity change, negative = inhibition, hits mostly inhibitors; 360,000 compounds, 0.72% hits; AID 1745845; note: potency is the fitted concentration of half-maximal effect; % is set by controls: 0 for no effect and ±100 for the full control effect; nearly all actives have a fitted effect of over 55% in size
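qHTS (up to 57 uM final) was run with 24 h compound exposure of reporter cells at 37 °C. Each well was multiplexed: SteadyGlo luminescence measured ATXN2-luciferase expression after a fluorogenic Gly-Phe-AFC viability readout (25 uM final).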
ATXN viability: reduces viability in counter-screen for ATXN expression inhibitors. S2 cells (HEK-293 line with an ATXN2-luciferase reporter) viability, CellTiter-Fluor protease fluorescence, 24 h. AID 651635. 400,000 compounds, 0.49% hits. Potency, µM (highest dose often 56.7 µM), hits mostly cytotoxic; note: potency is the fitted concentration of half-maximal effect; nearly all actives have a fitted effect of over 40% in size
* marks the source's active call; other numbers are inactive results; i = inactive; ? = inconclusive; · = not tested or not shown; [ ] = dose if it differs, or a comment. Unless noted, calls come from the whole dose curve; as a rule, active = well fitted curve in the direction sought with a large enough effect; inconclusive = small, poorly fitted or top-dose-only effect, or another doubt; inactive = no such curve, though single readings can be large; an effect the other way counts as inactive or inconclusive.

SMILES	TGFb inhibitor	DRD3 antagonist	HepG2 viability	DRD3 agonist	ATXN2 expr inh	ATXN viability
COc1ccc([N+](=O)[O-])cc1NC(=O)c1cn(-c2ccc(Cl)cc2)c(=O)c2ccccc12	-19%	-53*	6%	-2	-9%	i
O=C(/C=C/c1cccs1)c1ccc(N2CCOCC2)cc1	-25%	-6	-6%	2	·	?
CCCCSCCCNC(=O)CN1C(=O)c2cccnc2Oc2ccc(Cl)cc21	-9%	·	1%	4	·	·
C[C@@H](Oc1cc(-n2cnc3ccc(CN4CCN(C)CC4)cc32)sc1C(N)=O)c1ccccc1C(F)(F)F	·	·	·	·	31µM*	·
CS(=O)(=O)c1ccc(C(=O)OCC(=O)Nc2cccnc2Cl)cc1[N+](=O)[O-]	?	-68*	-94%	-22	9%	i
CCC1CCc2nc3sc(C(=O)Nc4cccc(C(F)(F)F)c4)c(N)c3cc2C1 (centres undefined)	10%	·	5%	-8	-16%	i
CCOc1cccc(OCCCNCCCOC)c1	24%	-59*	1%	-5	3%	i
CC(=O)c1c(C)oc2ccc(N(C(C)=O)S(=O)(=O)c3ccc(Br)cc3)cc12	?	11	-29%	4	-20%	i
O=C(/C=C/c1cccs1)N1CCCC1	0%	3	12%	8	19%	i
COCCCN1C(=O)c2[nH]nc(-c3ccccc3O)c2C1c1ccc(OCc2ccccc2)cc1 (centres undefined)	20µM*	·	-112%	3	·	·
COc1ccc(CN2Cc3ccccc3OC(c3ccccc3OC)C2)c(O)c1 (centres undefined)	·	·	·	·	·	i
N#C/C(=N\Nc1ccc([N+](=O)[O-])cc1)C(=N)N1CCOCC1	-10%	1	-7%	19	26%	?
CCCN(CCC)S(=O)(=O)c1ccc(C(=O)Nc2nnc(CSC)o2)cc1	2%	-99*	6%	2	?	?
Cc1ccc(-n2ncc3c(NCCc4ccccc4)ncnc32)cc1Cl	4%	·	-29%	37*	48%	i
CS/C(N)=N/N=C/c1cc(Br)cc(Br)c1O	6.3µM*	?	-65%	-20	·	i
CCCCN(C)CCNC(=O)c1cc2c(-c3cccc(OC)c3)nn(C)c2s1	2%	-78*	-32%	-19	-25%	?
COC(=O)[C@@H]1CCCN1Cc1ccc2c(c1)CN(Cc1ccc3c(c1)CCCN3C)CCO2	·	·	·	·	·	i
O=C1C2C(C(=O)N1/N=C/c1cc(Br)cc([N+](=O)[O-])c1O)C1C=CC2C12CC2 (centres undefined)	16%	-70*	-5%	-30	1%	i
COC(=O)c1c(-c2ccc(Cl)cc2)noc1N1CCN(c2cc(C)ccc2C)CC1	-9%	·	-31%	0	5%	i
CC(=O)Nc1ccc(C(C)=NNC(=O)C2CCCC2)cc1	0%	-2	-5%	0	12%	i
CC(=O)Oc1ccc(OC(C)=O)c(SCCCCCN2CCOCC2)c1	16µM*	-22	-81%	-65	?	?
Cc1nn(-c2ccccc2)c(OC(=O)C(C)C)c1Sc1ccc(Cl)cc1	·	·	-32%	3	·	·
COC(=O)c1c(NC(=O)c2ccc(C)cc2)sc(Cc2ccccc2)c1C	2%	-65*	-11%	-1	-3%	i
O=C(NCCN1CCCCC1)Nc1ccc(F)cc1	0%	-23	-1%	-10	3%	i
COc1ccccc1CNS(=O)(=O)c1ccc2[nH]c3c(c2c1)CCCCC3	11µM*	·	-57%	5	0%	?
SMILES	TGFb inhibitor	DRD3 antagonist	HepG2 viability	DRD3 agonist	ATXN2 expr inh	ATXN viability
CC1(c2ccccc2Cl)NC(=O)N(CC(=O)Nc2ccc3c(c2)OCO3)C1=O (centres undefined)	15%	-71*	-10%	2	-17%	i
COC(=O)c1c(NC(=O)c2ccccc2)sc(Cc2ccccc2)c1C	-32%	4	-5%	0	-6%	i
COc1ccc(C(=O)N2CCC(c3nc4ccccc4s3)CC2)cc1Cl	8.9µM*	·	-31%	7	?	?
COc1ccccc1/C=C/C(=O)NCC(=O)N/N=C/c1cc(Br)ccc1OC	?	-71*	7%	-22	?	?
O=C(NC(c1ccc(-c2ccccc2)cc1)c1cnccn1)C1CCN(CCN2C(=O)c3ccccc3C2=O)CC1 (centres undefined)	-2%	-12	-48%	3	-11%	i
Cc1cc(N2CCN(c3ccc([N+](=O)[O-])c4cccnc34)CC2)c2ccccc2n1	?	-1	3.2µM*	8	?	?
C=CC[N+]1([C@H]2C[C@H]3[C@@H]4CC[C@H]5C[C@H](OC(C)=O)[C@@H](N6CCCCC6)C[C@]5(C)[C@H]4CC[C@]3(C)[C@H]2OC(=O)CC)CCCCC1	·	·	·	-13	1%	?
COC(=O)c1ccc(CN2CCCC(CO)(Cc3ccccc3F)C2)cc1 (centres undefined)	-14%	-88*	-5%	-19	3%	i
Cc1csc(N=Nc2ccc(N(C)C)cc2)[n+]1[O-]	-15%	-102*	-37%	-20	·	·
CCCC(=O)Nc1cc2nn(-c3ccc(OC)cc3)nc2cc1C	22%	·	5%	43*	24%	i
O=C(NCC1(c2ccccc2)CCCC1)C(=O)Nc1cccc(C(F)(F)F)c1	-2%	·	2%	-9	2%	i
CC1=NN(c2ccc(C)c(C)c2)C(=O)/C1=C\C=C\c1ccc([N+](=O)[O-])o1	10µM*	-15	-72%	-1	?	3.2µM*
CC(C)CNC(=O)CCSc1nc(-c2ccc3c(c2)OCO3)cc(C(F)(F)F)n1	6%	·	3%	9	6%	i
Cc1ccccc1C(=O)NC(=S)N(C)C1CCCCC1	9%	4	-4%	-6	28%	i
CC[C@H]1OC(=O)C[C@@H](O)[C@H](C)[C@@H](O[C@@H]2O[C@H](C)[C@@H](O)[C@H](N(C)C)[C@H]2O)[C@@H](CCN2C[C@H](C)C[C@H](C)C2)C[C@@H](C)C(=O)/C=C/C(C)=C/[C@@H]1CO[C@@H]1O[C@H](C)[C@@H](O)[C@@H](OC)[C@H]1OC	·	·	·	-4	·	·
OC(COCC1COc2ccccc2O1)CN1CCc2ccccc2C1 (centres undefined)	-3%	14	-26%	-1	-17%	i
COC(=O)c1ccccc1NC1=C/C(=N\S(=O)(=O)c2ccc(C(=O)O)cc2)c2ccccc2C1=O	8.9µM*	-99*	16µM*	-25	?	18µM*
O=C(CN1CCCN(S(=O)(=O)c2ccc(Br)cc2)CC1)Nc1cccc(C(F)(F)F)c1	7.9µM*	·	-50%	-6	?	?
Cn1cccc1-c1nc2ccccc2n1Cc1ccccc1	?	-54*	-31%	-1	-16%	i
Cc1ccc(CN2C(=O)C(O)(c3c[nH]c4ccccc34)c3cc(Cl)ccc32)cc1 (centres undefined)	2.8µM*	·	13µM*	6	?	i
COc1cccc(CNCCSc2nnnn2C)c1OCc1ccc(Cl)cc1	18µM*	·	0%	-16	?	i
Cc1cc(=O)[nH]c2ccc(O)cc12	3%	·	4%	·	·	·
CCOC(=O)c1ccccc1NC(=O)Cc1c(C(=O)O)c(C)cn1C	15%	·	-7%	1	-5%	i
CCCCC(=O)NC(c1ccco1)c1cc(Cl)c2cccnc2c1O (centres undefined)	?	-29	-5%	8	?	·
